Source: PubChem BioAssay (Tox21)
Values without a mark were called inactive. Records with an inconclusive call do not appear. Entries that show only a call come without a potency. The source made the active and inactive calls. Unless noted, calls come from the whole dose curve; as a rule, active = well fitted curve in the direction sought with a large enough effect in the repeat runs; inconclusive = weak or mixed curves; inactive = no such curve, though single readings can be large; an effect the other way counts as inactive or inconclusive.

How the values were obtained:
[1] = qHTS assay to identify small molecule antagonists of the sonic hedgehog signaling (Shh) pathway (AID 1259369; calls by dose curve; note: nearly all actives have a fitted effect of over 45% in size; note: potency is the fitted concentration of half-maximal effect)
In short: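 Inhibition of Shh signalling is measured as reduced Gli1-response-element firefly luciferase output in an NIH/3T3-derived stable reporter clone stimulated with conditioned medium for 24hr.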

[2] = biological target: Estrogen receptor beta (Homo sapiens) (UniProt Q92731); test: qHTS assay to identify small molecule agonists of the estrogen receptor beta (ER-beta) signaling pathway (AID 1259377; active = well fitted activation curve with a large enough effect in the signal ratio in the repeat runs, not every such curve was filed as active; the % refers to the signal ratio)
Chain of Estrogen receptor beta (Homo sapiens) (Q92731 whole entry, looked up): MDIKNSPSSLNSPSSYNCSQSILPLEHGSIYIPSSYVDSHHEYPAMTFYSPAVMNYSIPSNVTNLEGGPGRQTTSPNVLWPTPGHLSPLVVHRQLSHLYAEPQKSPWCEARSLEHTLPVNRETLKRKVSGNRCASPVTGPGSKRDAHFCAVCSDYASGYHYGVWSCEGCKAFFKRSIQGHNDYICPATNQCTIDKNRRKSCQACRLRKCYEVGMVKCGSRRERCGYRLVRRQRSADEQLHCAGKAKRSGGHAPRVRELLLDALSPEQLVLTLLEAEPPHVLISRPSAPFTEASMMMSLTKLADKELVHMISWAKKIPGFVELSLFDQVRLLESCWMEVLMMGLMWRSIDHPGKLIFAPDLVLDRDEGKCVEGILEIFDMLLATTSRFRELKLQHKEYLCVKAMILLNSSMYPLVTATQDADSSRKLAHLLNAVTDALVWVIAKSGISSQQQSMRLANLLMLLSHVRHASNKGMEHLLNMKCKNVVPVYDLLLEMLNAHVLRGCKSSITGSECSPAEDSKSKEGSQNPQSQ
In short: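 Reporter cells (HEK293T, ER-beta-UAS-bla) receive compounds or DMSO after a 6 hr pre-incubation. They then incubate 16 hr at 37C/5% CO2, and fluorescence from LiveBLAzer B/G substrate is measured after 2 hours at room temperature.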

[3] = biological target: Estrogen receptor beta (Homo sapiens) (UniProt Q92731); test: qHTS assay to identify small molecule antagonists of the estrogen receptor beta (ER-beta) signaling pathway (AID 1259378; active = well fitted inhibition curve with a large enough effect in the signal ratio in the repeat runs, not every such curve was filed as active; the % refers to the signal ratio)
In short: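 ER-beta-UAS-bla HEK293T cells in 2% charcoal-stripped FBS medium treated with compound plus 1nM final 17-beta-estradiol for 16 hr at 37C. Beta-lactamase reporter read by FRET substrate fluorescence after 2 hours at room temperature.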

[4] = qHTS assay to identify small molecule agonists of the estrogen receptor beta (ER-beta) signaling pathway - cell viability counter screen (AID 1259380); note: nearly all actives have a fitted effect of over 30% in size; note: potency is the fitted concentration of half-maximal effect
In short: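 Same-well viability counter screen. Cells: ER-beta-UAS-bla HEK293T, plated 6 hr before compound, in 2% charcoal-stripped FBS. Compound exposure 16 hr, 37C; viability by CellTiter-Glo luminescence after 30 min at room temperature.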

[5] = qHTS assay to identify small molecule antagonists of the estrogen receptor beta (ER-beta) signaling pathway - cell viability counter screen (AID 1259382); note: nearly all actives have a fitted effect of over 55% in size; note: potency is the fitted concentration of half-maximal effect
In short: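 Following a 6 hr plating period, HEK293T cells carrying a UAS-driven beta-lactamase reporter under ER-beta control received compounds and 1nM E2 (final). After 16 hr at 37C and 2 hr substrate loading, CellTiter-Glo luminescence indicated viability.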

[6] = biological target: Estrogen receptor (Homo sapiens) (UniProt P03372); test: qHTS assay to identify small molecule agonists of the estrogen receptor alpha (ER-alpha) signaling pathway in the presence of an antagonist (AID 1259383; calls by dose curve; note: top concentration of the series differs between compounds; nearly all actives have a fitted effect of over 15% in size)
Chain of Estrogen receptor (Homo sapiens) (P03372 whole entry, looked up): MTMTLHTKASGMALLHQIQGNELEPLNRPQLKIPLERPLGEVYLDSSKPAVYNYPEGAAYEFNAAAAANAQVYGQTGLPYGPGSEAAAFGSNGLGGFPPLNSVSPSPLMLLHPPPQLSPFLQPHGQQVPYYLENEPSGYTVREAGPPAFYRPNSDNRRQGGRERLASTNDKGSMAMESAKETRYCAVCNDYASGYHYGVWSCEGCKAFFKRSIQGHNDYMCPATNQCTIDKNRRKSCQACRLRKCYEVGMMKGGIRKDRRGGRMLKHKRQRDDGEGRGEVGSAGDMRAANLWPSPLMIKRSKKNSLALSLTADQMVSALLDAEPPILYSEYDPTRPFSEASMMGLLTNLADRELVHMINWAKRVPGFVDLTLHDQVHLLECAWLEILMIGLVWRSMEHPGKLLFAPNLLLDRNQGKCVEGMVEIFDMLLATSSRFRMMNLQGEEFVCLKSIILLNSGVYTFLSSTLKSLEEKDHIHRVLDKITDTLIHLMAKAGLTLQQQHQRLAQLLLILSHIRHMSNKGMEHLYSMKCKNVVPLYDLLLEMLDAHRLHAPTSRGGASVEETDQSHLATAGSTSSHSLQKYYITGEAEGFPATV
In short: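 Cells are hormone-deprived for 5 days (charcoal-stripped FBS, no phenol red), plated for 24hr, spiked with 10.0nM ICI-182,780, then dosed at 15 concentrations. After 22hr at 37C, ONE-Glo luminescence reports ERE-luciferase activity.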

[7] = qHTS assay to identify small molecule agonists or antagonists of the thyroid stimulating hormone receptor (TSHR) signaling pathway - wild type cell line counter screen (AID 1259384; calls by dose curve)
In short: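 Wild-type Hek293 cells, 800/well, 18 h at 37C, then compound with Ro20-1724 for 30 min RT. cAMP by HTRF (cAMP-d2/anti-cAMP cryptate), 1 h RT, fluorescence read. 15 concentrations, triplicates.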

[8] = biological target: Thyrotropin receptor (Homo sapiens) (UniProt P16473); test: qHTS assay to identify small molecule antagonists of the thyroid stimulating hormone receptor (TSHR) signaling pathway (AID 1259385; calls by dose curve; note: nearly all actives have a fitted effect of over 20% in size)
Chain of Thyrotropin receptor (Homo sapiens) (P16473 whole entry, looked up): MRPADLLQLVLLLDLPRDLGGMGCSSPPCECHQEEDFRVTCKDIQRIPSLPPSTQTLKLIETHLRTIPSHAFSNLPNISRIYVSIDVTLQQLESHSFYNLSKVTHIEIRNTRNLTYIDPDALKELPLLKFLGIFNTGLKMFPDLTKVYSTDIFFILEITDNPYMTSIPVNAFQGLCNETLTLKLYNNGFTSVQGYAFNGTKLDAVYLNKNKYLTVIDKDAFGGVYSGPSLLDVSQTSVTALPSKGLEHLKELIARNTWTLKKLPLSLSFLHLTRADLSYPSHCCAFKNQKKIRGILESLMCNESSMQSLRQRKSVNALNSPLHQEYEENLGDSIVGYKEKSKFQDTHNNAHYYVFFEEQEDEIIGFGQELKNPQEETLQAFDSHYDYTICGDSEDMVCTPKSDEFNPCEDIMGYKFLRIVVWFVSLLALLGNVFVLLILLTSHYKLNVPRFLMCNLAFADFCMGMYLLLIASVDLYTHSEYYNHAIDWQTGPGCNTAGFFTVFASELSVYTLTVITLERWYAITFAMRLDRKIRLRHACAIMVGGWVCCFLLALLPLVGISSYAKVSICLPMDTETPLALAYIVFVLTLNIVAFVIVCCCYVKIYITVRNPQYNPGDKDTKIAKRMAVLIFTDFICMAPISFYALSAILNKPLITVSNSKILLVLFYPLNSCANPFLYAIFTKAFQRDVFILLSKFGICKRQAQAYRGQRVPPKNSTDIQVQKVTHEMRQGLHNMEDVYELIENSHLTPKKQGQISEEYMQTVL
In short: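 TSHR-HEK293 cells (800/well) plated 18 h, then compounds with Ro20-1724 and TSH at 1.5 ng/mL final, 30 min at room temperature. cAMP quantified by HTRF (cAMP-d2/anti-cAMP-cryptate, 1 h); 15 concentrations in triplicate.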

[9] = qHTS assay to identify small molecule agonists of the estrogen receptor alpha (ER-alpha) signaling pathway in the presence of an antagonist - cell viability counter screen (AID 1259386);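 note: series mostly up to about 92 µM; cells exposed to compounds for 22 h at 37 °C before the viability read; nearly all actives have a fitted effect of over 30% in size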
In short: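 Cells are starved of estrogens for 5 days in charcoal-stripped serum, seeded for 24hr and co-treated with ICI-182,780 (10.0nM final) and test compounds. After 22hr at 37C, viability is read as CellTiter-Fluor fluorescence.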

[10] = biological target: Progesterone receptor (Homo sapiens) (UniProt P06401); test: qHTS assay to identify small molecule agonists of the progesterone receptor (PR) signaling pathway (AID 1346784; calls by dose curve; note: nearly all actives have a fitted effect of over 30% in size)
Chain of Progesterone receptor (Homo sapiens) (P06401 whole entry, looked up): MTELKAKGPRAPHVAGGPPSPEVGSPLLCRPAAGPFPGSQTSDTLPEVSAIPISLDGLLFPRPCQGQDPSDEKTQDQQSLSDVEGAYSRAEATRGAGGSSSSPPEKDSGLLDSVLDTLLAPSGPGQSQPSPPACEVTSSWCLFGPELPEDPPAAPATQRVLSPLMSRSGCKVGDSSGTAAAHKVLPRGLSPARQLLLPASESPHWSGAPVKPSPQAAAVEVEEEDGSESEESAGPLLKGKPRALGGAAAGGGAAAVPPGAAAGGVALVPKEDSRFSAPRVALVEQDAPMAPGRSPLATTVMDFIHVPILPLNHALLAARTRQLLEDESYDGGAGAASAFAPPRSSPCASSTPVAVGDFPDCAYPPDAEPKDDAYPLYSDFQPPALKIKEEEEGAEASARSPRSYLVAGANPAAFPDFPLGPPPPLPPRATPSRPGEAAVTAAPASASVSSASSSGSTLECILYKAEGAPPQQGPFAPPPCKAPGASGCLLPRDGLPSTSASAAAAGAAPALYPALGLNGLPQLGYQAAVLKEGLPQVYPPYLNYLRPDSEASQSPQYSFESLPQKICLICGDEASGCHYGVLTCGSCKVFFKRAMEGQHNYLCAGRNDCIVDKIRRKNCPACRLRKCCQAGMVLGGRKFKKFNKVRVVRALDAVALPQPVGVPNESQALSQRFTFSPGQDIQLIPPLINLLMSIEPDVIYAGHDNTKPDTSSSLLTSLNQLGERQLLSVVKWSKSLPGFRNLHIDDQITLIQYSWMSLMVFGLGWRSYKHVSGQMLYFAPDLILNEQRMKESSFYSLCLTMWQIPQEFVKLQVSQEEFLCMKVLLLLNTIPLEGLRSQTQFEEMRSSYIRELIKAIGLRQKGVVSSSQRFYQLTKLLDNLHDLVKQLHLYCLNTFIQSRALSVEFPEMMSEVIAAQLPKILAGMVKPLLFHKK
In short: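 Reporter assay, GripTite PR-UAS-bla HEK 293T cells: 16 hr exposure to DMSO-dissolved compounds at 37C, 5% CO2, in steroid-depleted (2% charcoal-stripped FBS) medium; beta-lactamase measured by FRET fluorescence.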

[11] = biological target: Progesterone receptor (Homo sapiens) (UniProt P06401); test: qHTS assay to identify small molecule antagonists of the progesterone receptor (PR) signaling pathway (AID 1346795; active = well fitted inhibition curve with a large enough effect in the signal ratio in the repeat runs, not every such curve was filed as active; the % refers to the signal ratio; note: potency is the fitted concentration of half-maximal effect)
In short: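 Stimulus R5020 at 1 nM final; cells HEK293T PR-UAS-bla; medium with 2% charcoal-stripped FBS; compound exposure 16 hr at 37C, 5% CO2; detection by FRET beta-lactamase substrate, 2 hr, room temperature.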

[12] = qHTS assay to identify small molecule agonists of the progesterone receptor (PR) signaling pathway - cell viability counter screen (AID 1346799; calls by dose curve; note: nearly all actives have a fitted effect of over 45% in size)
In short: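 Multiplexed viability read: CellTiter-Glo luminescence, 30 min RT, following LiveBLAzer FRET measurement on PR-UAS-bla HEK293T cells exposed to compounds 16 hr.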

[13] = qHTS assay to identify small molecule antagonists of the TGF-beta/Smad signaling pathway - cell viability counter screen (AID 1346824); note: nearly all actives have a fitted effect of over 50% in size
In short: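 SBE-bla HEK 293T cells, incubated overnight, then compound plus 0.25 ng/mL TGF-beta1 (stock added) for 5 hr at 37 C. Viability was read in the same wells by CellTiter-Glo luminescence after 30 min at room temperature.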

[14] = qHTS assay to identify small molecule agonists of the TGF-beta/Smad signaling pathway - cell viability counter screen (AID 1346829); note: top concentration of the series differs between compounds; nearly all actives have a fitted effect of over 45% in size
In short: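 Luminescence from CellTiter-Glo, read after a 30 min room-temperature incubation, gives cell viability of SBE-bla HEK 293T cells treated 5 hr with compounds at 37 C.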

[15] = qHTS assay to identify small molecule agonists of the TGF-beta/Smad signaling pathway (AID 1346859; active = well fitted activation curve with a large enough effect in the signal ratio in the repeat runs, not every such curve was filed as active; the % refers to the signal ratio; note: series mostly up to about 77 µM)
In short: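 Screening used HEK 293T SBE-bla cells at 4,000/well. Test agents: 5 hr, 37 C. Detection: FRET substrate, 2 hr RT, then excitation 405 nm with emissions at 460 and 530 nm.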

[16] = qHTS assay to identify small molecule agonists of the androgen receptor (AR) signaling pathway in the presence of an antagonist - cell viability counter screen (AID 1259379);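 note: MDA-kb2 human breast cancer cells carrying an MMTV luciferase reporter; series mostly up to about 92 µM; nearly all actives have a fitted effect of over 25% in size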
In short: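 Fluorescence from CellTiter-Fluor, added after 15 hr and read 1 hr later, gave cell viability. Cells were MDA-kb2 exposed to compounds (15 concentrations) in the presence of 3.0uM nilutamide at 37C, 0% CO2.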

[17] = biological target: Androgen receptor (Homo sapiens) (UniProt P10275); test: qHTS assay to identify small molecule agonists of the androgen receptor (AR) signaling pathway in the presence of an antagonist (AID 1259381; calls by dose curve; note: nearly all actives have a fitted effect of over 15% in size)
Chain of Androgen receptor (Homo sapiens) (P10275 whole entry, looked up): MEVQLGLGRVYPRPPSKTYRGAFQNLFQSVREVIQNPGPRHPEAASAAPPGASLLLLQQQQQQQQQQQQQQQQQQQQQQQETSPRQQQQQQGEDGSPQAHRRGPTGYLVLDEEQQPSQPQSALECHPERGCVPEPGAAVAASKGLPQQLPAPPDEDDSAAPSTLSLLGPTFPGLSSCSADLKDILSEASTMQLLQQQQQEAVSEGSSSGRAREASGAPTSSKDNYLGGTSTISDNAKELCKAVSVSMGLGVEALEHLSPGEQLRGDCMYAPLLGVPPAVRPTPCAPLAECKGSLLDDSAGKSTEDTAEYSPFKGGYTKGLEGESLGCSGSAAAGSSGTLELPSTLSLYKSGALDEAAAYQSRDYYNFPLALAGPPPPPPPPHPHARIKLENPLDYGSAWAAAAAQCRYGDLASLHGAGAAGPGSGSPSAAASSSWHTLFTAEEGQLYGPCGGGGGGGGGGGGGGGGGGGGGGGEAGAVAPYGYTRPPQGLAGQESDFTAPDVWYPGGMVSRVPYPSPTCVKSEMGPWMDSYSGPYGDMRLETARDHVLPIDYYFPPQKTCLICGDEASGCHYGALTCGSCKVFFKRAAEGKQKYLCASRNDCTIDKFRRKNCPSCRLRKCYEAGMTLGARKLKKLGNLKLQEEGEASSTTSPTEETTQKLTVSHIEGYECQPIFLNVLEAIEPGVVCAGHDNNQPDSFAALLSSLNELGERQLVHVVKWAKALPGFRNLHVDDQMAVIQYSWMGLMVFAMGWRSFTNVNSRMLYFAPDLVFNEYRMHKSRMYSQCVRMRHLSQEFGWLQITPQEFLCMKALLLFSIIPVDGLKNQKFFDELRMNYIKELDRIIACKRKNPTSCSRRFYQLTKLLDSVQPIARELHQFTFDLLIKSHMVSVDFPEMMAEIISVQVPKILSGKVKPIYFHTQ
In short: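 Cells are MDA-kb2 (human breast carcinoma, MMTV-luc, AR/GR responsive). Nilutamide is present at 3.0uM final throughout; compounds are added at 15 concentrations and incubated 16hr at 37C before ONE-Glo luminescence detection.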

[18] = qHTS assay to identify small molecule antagonists of the progesterone receptor (PR) signaling pathway - cell viability counter screen (AID 1346798); note: series mostly up to about 92 µM; nearly all actives have a fitted effect of over 50% in size
In short: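 In the same plates used for the beta-lactamase readout, cell viability of compound- and R5020-treated PR-UAS-bla HEK293T cells (16 hr, 37C) was assessed by CellTiter-Glo luminescence.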

[19] = biological target: Thyrotropin-releasing hormone receptor (Homo sapiens) (UniProt P34981); test: qHTS assay to identify small molecule antagonists of the thyrotropin-releasing hormone receptor (TRHR) signaling pathway (AID 1346877; active = well fitted inhibition curve with a large enough effect in the repeat runs, not every such curve was filed as active; note: series mostly up to about 51 µM)
Chain of Thyrotropin-releasing hormone receptor (Homo sapiens) (P34981 whole entry, looked up): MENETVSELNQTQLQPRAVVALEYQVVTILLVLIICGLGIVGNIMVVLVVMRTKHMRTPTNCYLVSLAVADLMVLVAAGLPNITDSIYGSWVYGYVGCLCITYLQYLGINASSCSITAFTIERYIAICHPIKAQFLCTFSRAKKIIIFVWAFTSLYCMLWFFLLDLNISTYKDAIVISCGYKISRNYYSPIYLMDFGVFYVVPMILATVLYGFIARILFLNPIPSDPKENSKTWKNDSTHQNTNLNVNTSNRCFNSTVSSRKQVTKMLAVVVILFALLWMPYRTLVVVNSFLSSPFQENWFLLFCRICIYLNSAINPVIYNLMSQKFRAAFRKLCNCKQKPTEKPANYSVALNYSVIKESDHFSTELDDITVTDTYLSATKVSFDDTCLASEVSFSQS
In short: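 Cells (TRHR-HEK293) are plated and kept 18 h at 37 °C/5% CO2. A calcium-sensitive dye is added for 2 h, compound follows for 5 min at room temperature, and TRH is then given at 1 nM final.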

[20] = biological target: Thyrotropin-releasing hormone receptor (Homo sapiens) (UniProt P34981); test: qHTS assay to identify small molecule agonists of the thyrotropin-releasing hormone receptor (TRHR) signaling pathway (AID 1346891; calls by dose curve; note: series mostly up to about 58 µM)
In short: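 Readout was intracellular calcium fluorescence in TRHR-Hek293 cells. Cells were incubated 18 h, dye-loaded 2 h at 37 °C, and treated with compound in agonist mode.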

SMILES: CN1CCC(=C2c3ccccc3C=Cc3ccccc32)CC1
- Potency [1]: 0.335 µM (active)
- Potency [2]: inactive
- Potency [3]: inactive
- Potency [4]: 26.6 µM (active)
- Potency [5]: 21.1 µM (active)
- Potency [6]: inactive
- Potency [7]: inactive
- Potency [8]: inactive
- Potency [9]: inactive
- outcome [10]: inactive
- Potency [11]: inactive
- Potency [12]: inactive
- Potency [13]: inactive
- Potency [14]: inactive
- outcome [15]: inactive

SMILES: O=C(O)c1cn(C2CC2)c2cc(Cl)c(F)cc2c1=O
- Potency [1]: inactive
- Potency [2]: inactive
- Potency [16]: inactive
- Potency [4]: inactive
- Potency [17]: inactive
- Potency [5]: inactive
- Potency [6]: inactive
- Potency [7]: inactive
- Potency [8]: inactive
- Potency [9]: inactive
- Potency [18]: inactive
- Potency [12]: inactive
- Potency [13]: inactive
- Potency [14]: inactive
- outcome [19]: inactive
- Potency [20]: inactive

SMILES: Oc1ccc(O)c2c(O)cccc12
- Potency [1]: inactive
- Potency [2]: inactive
- Potency [3]: inactive
- Potency [4]: inactive
- Potency [5]: inactive
- Potency [6]: inactive
- Potency [7]: inactive
- Potency [8]: inactive
- Potency [9]: inactive
- Potency [18]: inactive
- Potency [12]: inactive
- Potency [13]: inactive
- Potency [14]: inactive
- outcome [15]: inactive
- outcome [19]: inactive
- Potency [20]: inactive

SMILES: Cn1c(N)nc2nc[nH]c2c1=O
- Potency [1]: inactive
- Potency [2]: inactive
- Potency [3]: inactive
- Potency [4]: inactive
- Potency [5]: inactive
- Potency [9]: inactive
- outcome [10]: inactive
- Potency [12]: inactive
- Potency [13]: inactive
- Potency [14]: inactive
- outcome [15]: inactive
- outcome [19]: inactive
- Potency [20]: inactive

SMILES: CC(C)CC=O
- Potency [1]: inactive
- Potency [2]: inactive
- Potency [3]: inactive
- Potency [4]: inactive
- Potency [5]: inactive
- Potency [6]: inactive
- Potency [7]: inactive
- Potency [9]: inactive
- outcome [10]: inactive
- Potency [11]: inactive
- Potency [12]: inactive
- Potency [13]: inactive
- Potency [14]: inactive
- outcome [15]: inactive
- outcome [19]: inactive
- Potency [20]: inactive

SMILES: O=C(/C=C/c1ccc(O)c(O)c1)O[C@@H]1C[C@](O)(C(=O)O)C[C@@H](O)[C@H]1O
- Potency [1]: inactive
- Potency [2]: inactive
- Potency [3]: inactive
- Potency [4]: inactive
- Potency [5]: inactive
- outcome [10]: inactive
- Potency [18]: inactive
- Potency [12]: inactive
- Potency [13]: inactive
- Potency [14]: inactive
- outcome [15]: inactive
- outcome [19]: inactive
- Potency [20]: inactive

SMILES: CC(C)(C)c1ccc(S)cc1
- Potency [1]: inactive
- Potency [2]: inactive
- Potency [16]: inactive
- Potency [5]: inactive
- Potency [6]: inactive
- Potency [7]: inactive
- Potency [9]: inactive
- outcome [10]: inactive
- Potency [11]: inactive
- Potency [18]: inactive
- Potency [12]: inactive
- Potency [13]: inactive
- Potency [14]: inactive
- outcome [15]: inactive
- outcome [19]: inactive
- Potency [20]: inactive

SMILES: CCCCCCCCC(CO)CCCCCC (centres undefined)
- Potency [1]: inactive
- Potency [3]: inactive
- Potency [16]: inactive
- Potency [4]: inactive
- Potency [5]: inactive
- Potency [6]: inactive
- Potency [7]: inactive
- Potency [8]: inactive
- Potency [9]: inactive
- outcome [10]: inactive
- Potency [11]: inactive
- Potency [18]: inactive
- Potency [12]: inactive
- Potency [13]: inactive
- Potency [14]: inactive
- outcome [15]: inactive

SMILES: O=C1[C@H](CC[C@H](O)c2ccc(F)cc2)[C@@H](c2ccc(O)cc2)N1c1ccc(F)cc1
- Potency [1]: inactive
- Potency [2]: inactive
- Potency [16]: inactive
- Potency [4]: inactive
- Potency [5]: inactive
- Potency [6]: inactive
- Potency [7]: inactive
- Potency [8]: inactive
- Potency [9]: inactive
- Potency [11]: 23.7 µM (active)
- Potency [13]: inactive
- Potency [14]: inactive
- outcome [15]: inactive
